The antibiotic and cytotoxicity screens of Wong et al. (2023)
Screen size: about 39,000 compounds; about 3,300 (8.5%) were called active. What follows is part of a selection rich in actives, with near analogues and random picks from the rest.

system: HepG2; test: cytotoxicity call (relative viability < 0.9); conditions: 10 µM

Structure (SMILES)	cytotoxicity call
C[C@@H]1CN([C@@H](C)CO)C(=O)c2c(c3ccccc3n2C)-c2ccccc2CO[C@@H]1CN(C)Cc1ccc(-c2ccccc2)cc1	inactive
COc1ccc(S(=O)(=O)Nc2cccc3c2O[C@@H](CN(C)Cc2ccncc2)[C@@H](C)CN([C@H](C)CO)C3=O)cc1	inactive
COc1ccc2c(c1)n(CCN)c(=O)n2C(=O)[C@@H]1C[C@H](C)CC[C@H]1C(C)C	active
COc1ccc(CN(C)C[C@H]2OCCCC[C@@H](C)Oc3ccc(NC(=O)Nc4ccc(F)cc4)cc3C(=O)N([C@@H](C)CO)C[C@H]2C)cc1	inactive
C=CCOC(=O)N(C)C[C@@H]1OCCCC[C@H](C)Oc2ccc(NC(=O)Nc3ccccc3)cc2C(=O)N([C@H](C)COC(=O)c2ccccc2)C[C@H]1C	inactive
C[C@H]1CN([C@@H](C)CO)C(=O)c2cc(NS(=O)(=O)c3ccc(Cl)cc3)ccc2O[C@@H]1CN(C)Cc1ccc(-c2ccccc2)cc1	inactive
COc1ccc(S(=O)(=O)Nc2ccc3c(c2)CC(=O)N([C@@H](C)CO)C[C@H](C)[C@@H](CN(C)S(=O)(=O)c2ccccc2)O3)cc1	inactive
C[C@H](CO)N1C[C@H](C)[C@@H](CN(C)Cc2ccc(Oc3ccccc3)cc2)Oc2c(NC(=O)C3CC3)cccc2C1=O	inactive
C[C@H](CO)N1C[C@H](C)[C@H](CN(C)Cc2ccc(C(F)(F)F)cc2)Oc2ccc(NC(=O)Cc3ccccc3)cc2CC1=O	active
C[C@@H]1CCCCO[C@@H](CN(C)C(=O)NC2CCCCC2)[C@H](C)CN([C@H](C)CO)C(=O)c2cc(NC(=O)C3CCCCC3)ccc2O1	inactive
C[C@H]1CN([C@@H](C)CO)C(=O)c2cccc(NC(=O)c3cnccn3)c2O[C@H]1CN(C)C(=O)Nc1ccccc1	inactive
COc1ccc(S(=O)(=O)Nc2ccc3c(c2)C(=O)N([C@@H](C)CO)C[C@@H](C)[C@@H](CN(C)Cc2ccc(Cl)c(Cl)c2)O3)cc1	active
C[C@@H]1CN([C@@H](C)CO)C(=O)c2cccc(NS(=O)(=O)c3ccc(Cl)cc3)c2O[C@@H]1CN(C)Cc1ccc(-c2ccccc2)cc1	active
CC(C)N1C[C@H](C)[C@@H](CN(C)Cc2ccc(Cl)c(Cl)c2)Oc2c(cccc2-c2nnc(-c3ccncc3)o2)C1=O	inactive
C[C@@H]1CN([C@H](C)CO)C(=O)Cc2cc(NC(=O)Nc3ccc4c(c3)OCO4)ccc2O[C@H]1CN(C)Cc1ccc(-c2ccccc2)cc1	inactive
CO[C@@H]1CN(C)C(=O)c2cc(NC(=O)Nc3ccccc3)ccc2OC[C@@H](C)N(C(=O)CN(C)C)C[C@H]1C	inactive
C[C@@H]1CN([C@@H](C)CO)C(=O)c2cccc(NC(=O)CCCCCC(=O)Nc3ccccc3N)c2O[C@@H]1CN(C)Cc1ccc(Cl)c(Cl)c1	inactive
C[C@H](CO)N1C[C@H](C)[C@H](CN(C)Cc2ccc(Oc3ccccc3)cc2)Oc2ccc(NC(=O)Cc3ccccc3)cc2CC1=O	inactive
COc1ccc2c(C)cc(=O)oc2c1	inactive
C[C@H]1CN([C@@H](C)CO)C(=O)c2cc(NS(=O)(=O)c3ccccc3)ccc2O[C@@H]1CN(C)Cc1ccc(-c2ccccc2)cc1	inactive
C[C@@H]1CN([C@@H](C)CO)S(=O)(=O)c2ccc(C#Cc3ccncc3)cc2O[C@@H]1CN(C)C(=O)C1CCCCC1	active
C[C@@H]1CN([C@@H](C)CO)C(=O)c2cc(NC(=O)Nc3ccc(C(F)(F)F)cc3)ccc2O[C@@H]1CN(C)C(=O)Nc1ccc(F)cc1	active
COCC#Cc1cnc2c(c1)C(=O)N([C@H](C)CO)C[C@H](C)[C@@H](CN(C)C(=O)Nc1ccc(OC)cc1)O2	inactive
C[C@H]1CN([C@@H](C)CO)C(=O)c2cc(NC(=O)CCCN(C)C)ccc2O[C@@H]1CN(C)S(=O)(=O)c1ccc(Cl)cc1	inactive
C[C@@H]1CCCCO[C@@H](CN(C)Cc2ccc3c(c2)OCO3)[C@@H](C)CN([C@@H](C)CO)C(=O)c2cc(NC(=O)Nc3ccccc3)ccc2O1	active

Structure (SMILES)	cytotoxicity call
C[C@H](CO)N1C[C@H](C)[C@H](CN(C)S(=O)(=O)c2ccc(F)cc2)Oc2c(NS(=O)(=O)c3ccccc3)cccc2C1=O	inactive
O=C1CC[C@H](C(=O)N2CCCCC2)N1	inactive
C[C@@H]1CN([C@H](C)CO)C(=O)c2cccc(NS(=O)(=O)c3cn(C)cn3)c2O[C@H]1CN(C)S(=O)(=O)c1ccccc1	inactive
C[C@@H]1CN([C@H](C)CO)S(=O)(=O)c2ccc(C#Cc3ccccc3F)cc2O[C@@H]1CN(C)CC1CC1	inactive
Cc1noc(C)c1NC(=O)Nc1cccc2c1O[C@H](CN(C)S(C)(=O)=O)[C@H](C)CN([C@@H](C)CO)C2=O	inactive
COc1ccc(S(=O)(=O)Nc2ccc3c(c2)C(=O)N([C@@H](C)CO)C[C@H](C)[C@@H](CN(C)S(=O)(=O)c2ccccc2)O3)cc1	inactive
C[C@@H]1CN([C@H](C)CO)C(=O)c2cc(NC(=O)Cn3cnnn3)ccc2O[C@@H]1CN(C)C(=O)Nc1ccccc1	inactive
CC(C)NC(=O)Nc1ccc2c(c1)C(=O)N([C@@H](C)CO)C[C@@H](C)[C@@H](CN(C)C(=O)Nc1ccc(F)cc1)OCCCC[C@@H](C)O2	inactive
C[C@@H]1CN([C@@H](C)CO)C(=O)Cc2cc(NC(=O)Nc3cccc4ccccc34)ccc2O[C@H]1CN(C)CC1CCCCC1	inactive
Oc1ccc(O)cc1	active
C=CC1CN2CCC1CC2C(O)c1ccnc2ccc(OC)cc12.Cl (stereo not given)	active
C[C@H](CO)N1C[C@H](C)[C@@H](CN(C)S(C)(=O)=O)Oc2ccc(NS(=O)(=O)c3ccccc3)cc2C1=O	inactive
COc1ccc2oc(C(C)=O)cc2c1	inactive
C[C@@H]1CCCCO[C@H](CN(C)S(=O)(=O)c2ccc(F)cc2)[C@H](C)CN([C@H](C)CO)C(=O)c2cc(NC(=O)Nc3ccc(F)cc3)ccc2O1	active
COc1ccc(N)cn1	inactive
O=c1oc2c(O)c(O)cc3c(=O)oc4c(O)c(O)cc1c4c23	active
C[C@@H]1CN([C@H](C)CO)C(=O)c2cc(NC(=O)CCN3CCOCC3)ccc2O[C@@H]1CN(C)Cc1ccccc1	inactive
Cc1noc(C)c1S(=O)(=O)Nc1ccc2c(c1)CC(=O)N([C@H](C)CO)C[C@H](C)[C@@H](CN(C)S(=O)(=O)c1ccc(Cl)cc1)O2	inactive
Cc1noc(C)c1NC(=O)N(C)C[C@@H]1OCCCC[C@@H](C)Oc2ccc(NS(=O)(=O)c3ccc(F)cc3)cc2C(=O)N([C@H](C)CO)C[C@@H]1C	inactive
C[C@H]([C@@H](N)C(=O)N[C@H](C(=O)O)[C@H]1O[C@@H](n2ccc(O)cc2=O)[C@@H](O)[C@H]1O)[C@@H](C)c1ccc(O)cn1	inactive
COc1cc(OC)cc(C(=O)Nc2nc(-c3ccc4c(c3)CCN4C(=O)CN3CCOCC3)cs2)c1	inactive
COc1ccc(NC(=O)Nc2ccc3c(c2)C(=O)N([C@@H](C)CO)C[C@@H](C)[C@@H](CN(C)C(=O)Nc2ccc(C(F)(F)F)cc2)OCCCC[C@@H](C)O3)cc1	inactive
CO[C@H](CN(C)S(=O)(=O)c1ccc(Cl)cc1)[C@@H](C)CN([C@@H](C)CO)S(=O)(=O)c1cccc(Cl)c1	inactive
C[C@@H]1CN([C@H](C)CO)C(=O)Cc2cc(NS(=O)(=O)c3ccc(Cl)cc3)ccc2O[C@H]1CN(C)Cc1ccc(Oc2ccccc2)cc1	active
COc1cc2ccc(=O)oc2c(OC)c1OC	inactive

Structure (SMILES)	cytotoxicity call
CN1C(=O)c2cc(NC(=O)Cc3cccs3)ccc2OC[C@H]2O[C@H](CC(=O)NCc3ccc(-c4ccccc4)cc3)CC[C@@H]21	inactive
C[C@@H]1CN([C@H](C)CO)S(=O)(=O)c2ccc(C#CCN(C)C)cc2O[C@H]1CN(C)C(=O)c1ccccc1F	inactive
CO[C@H](CN(C)S(=O)(=O)c1cccc(Cl)c1)[C@@H](C)CN([C@@H](C)CO)S(=O)(=O)c1ccc(Cl)cc1	inactive
C[C@H](O)C#Cc1ccc2c(c1)O[C@@H](CN(C)C)[C@@H](C)CN([C@@H](C)CO)S2(=O)=O	inactive
COc1ccc(CN(C)C[C@H]2OCCCC[C@@H](C)Oc3ccc(NS(=O)(=O)c4c(C)noc4C)cc3C(=O)N([C@H](C)CO)C[C@H]2C)cc1	inactive
O=C(C[C@H]1C[C@H]2c3cc(NC(=O)c4ccc5c(c4)OCO5)ccc3O[C@H]2[C@H](CO)O1)NCCN1CCCCC1	inactive
C[C@H]1CN([C@@H](C)CO)C(=O)Cc2cc(NS(=O)(=O)c3cccs3)ccc2O[C@H]1CN(C)S(=O)(=O)c1ccccc1	inactive
C[C@H](CO)N1C[C@H](C)[C@@H](CN(C)C(=O)Cc2ccccc2)Oc2cc(-c3cncnc3)ccc2S1(=O)=O	inactive
COc1ccc(NC(=O)N(C)C[C@H]2OCCCC[C@@H](C)Oc3ccc(NS(=O)(=O)c4ccc(C)cc4)cc3C(=O)N([C@@H](C)CO)C[C@H]2C)cc1	inactive
OCC1OC(OC2C(O)C(CO)OC2(CO)OC2OC(CO)C(O)C(O)C2O)C(O)C(O)C1O (stereo not given)	inactive
C[C@H](CO)N1C[C@H](C)[C@@H](CN(C)C(=O)NC2CCCCC2)Oc2c(NC(=O)Nc3ccc(C(F)(F)F)cc3)cccc2C1=O	active
C[C@H](CO)N1C[C@H](C)[C@@H](CN(C)Cc2ccc(Oc3ccccc3)cc2)Oc2cc(Br)ccc2S1(=O)=O	inactive
COC1=C(OC)C(=O)C(CC=C(C)CCC=C(C)CCC=C(C)CCC=C(C)CCC=C(C)CCC=C(C)CCC=C(C)CCC=C(C)CCC=C(C)CCC=C(C)C)=C(C)C1=O	inactive
C[C@@H]1CN([C@H](C)CO)C(=O)c2cc(NC(=O)Nc3cccc4ccccc34)ccc2O[C@@H]1CN(C)Cc1ccc(C(=O)O)cc1	inactive
C[C@H]1CCCCO[C@H](CN(C)C(=O)Nc2ccc3c(c2)OCO3)[C@@H](C)CN([C@@H](C)CO)C(=O)c2cc(NS(=O)(=O)c3ccc(F)cc3)ccc2O1	inactive
C[C@@H]1CN([C@@H](C)CO)C(=O)c2cccc(NS(=O)(=O)c3cccs3)c2O[C@@H]1CN(C)CC1CC1	inactive
C[C@@H]1CN([C@@H](C)CO)C(=O)c2cccc(NC(=O)NC3CCCCC3)c2O[C@@H]1CN(C)Cc1ccc(C(=O)Nc2ccccc2N)cc1	inactive
Cc1noc(C)c1NC(=O)N(C)C[C@@H]1Oc2c(NS(=O)(=O)c3ccccc3)cccc2C(=O)N([C@@H](C)CO)C[C@H]1C	inactive
COc1ccc(CN(C)C[C@H]2Oc3ccc(NC(=O)Nc4ccc(C(F)(F)F)cc4)cc3C(=O)N([C@@H](C)CO)C[C@@H]2C)cc1	active
Cc1ccc(=O)n(-c2ccccc2)c1	inactive
O=C(NO)c1cn(CC(=O)N2CCC3(CC2)C(=O)NCN3c2ccccc2)nn1	inactive
C[C@H]1CCCCO[C@@H](CN(C)Cc2ccc(C(F)(F)F)cc2)[C@@H](C)CN([C@@H](C)CO)C(=O)c2cc(NC(=O)Cc3ccccc3)ccc2O1	inactive
CNC[C@H]1Oc2ccc(NC(=O)Cn3cnnn3)cc2CC(=O)N([C@@H](C)CO)C[C@H]1C	inactive
C[C@H]1CN([C@@H](C)CO)C(=O)Cc2cc(NC(=O)CCCCCC(=O)Nc3ccccc3N)ccc2O[C@@H]1CN(C)C(=O)Nc1cccc2ccccc12	inactive
CC(=O)N[C@H]1[C@H](O[C@@H]2[C@@H](O)[C@H](C)O[C@@H](Oc3ccc4c(=O)c(-c5ccc(O)cc5)coc4c3)[C@@H]2O)O[C@H](CO)[C@@H](O[C@@H]2O[C@@H](C)[C@H](O)[C@@H](O)[C@H]2O)[C@@H]1O	inactive
